Source: PubChem BioAssay (National Center for Advancing Translational Sciences (NCATS))
KCNH2 3.1 inh: blocks the human KCNH2 3.1 channel isoform; U2OS KCNH2 3.1, thallium flux FluxOr; active compounds read low; AID 720553; activity change, % (tested at about 1.8 µM); actives 0.95% (n = 340,000);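 active = maximum activity change below -70%; inconclusive = maximum activity change from -70% to -50%; inactive = maximum activity change above -50%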;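 note: thallium influx rate constant from kinetic fluorescence after stimulation buffer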
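FluxOr-based Tl+ influx in U2OS cells transduced with KCNH2 3.1 virus; rate constants normalized to DMSO controls.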
MBNL1-CUG inh: inhibitors of human MBNL1 binding to CUG repeat RNA. TR-FRET MBNL1-His/biotin-(CUG)12 binding, 665/545 ratio. Potency, µM (highest dose often 57.5 µM), usual class: inhibitors. actives 0.036% (n = 280,000); active = well fitted inhibition curve with a large enough effect in the signal ratio, with a control signal flat, not every such curve was filed as active; inconclusive = small, poorly fitted or top-dose-only effect, or effect the other way, or a change in a side signal; inactive = no such curve, though single readings can be large or run the other way; the % refers to the signal ratio
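MBNL1-His + Biotin-(CUG)12, cpd titration 92 nM–58 uM; Tb anti-His Ab 0.055 ng/ul, SA-XL665 5 nM (final); 60 min RT; ratiometric 665/545 nm, Ex 340 nm; normalized to buffer and full-complex controls.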
CBFb-RUNX1 inh: CBF-beta/RUNX1 interaction disruption | Q01196+Q13951 | AlphaScreen CBFb-His/RUNX1-biotin binding, biochemical | Potency, µM (top dose mostly 59.8 µM), hits mostly inhibitors | 230,000 tested, under 10 active | AID 1477
Target sequence (Q01196 whole entry, looked up): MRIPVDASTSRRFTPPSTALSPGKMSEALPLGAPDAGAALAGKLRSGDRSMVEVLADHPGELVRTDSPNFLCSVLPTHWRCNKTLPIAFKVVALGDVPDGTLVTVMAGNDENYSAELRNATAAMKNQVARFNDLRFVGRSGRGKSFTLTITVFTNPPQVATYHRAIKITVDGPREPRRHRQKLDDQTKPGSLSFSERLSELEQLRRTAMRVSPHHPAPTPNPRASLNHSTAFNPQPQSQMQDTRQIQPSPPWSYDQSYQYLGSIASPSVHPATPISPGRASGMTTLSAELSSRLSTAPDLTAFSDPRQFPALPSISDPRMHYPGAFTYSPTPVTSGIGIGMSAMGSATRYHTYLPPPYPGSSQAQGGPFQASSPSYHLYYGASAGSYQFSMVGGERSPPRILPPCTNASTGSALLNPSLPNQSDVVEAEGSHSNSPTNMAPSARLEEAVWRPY
Target sequence (Q13951 whole entry, looked up): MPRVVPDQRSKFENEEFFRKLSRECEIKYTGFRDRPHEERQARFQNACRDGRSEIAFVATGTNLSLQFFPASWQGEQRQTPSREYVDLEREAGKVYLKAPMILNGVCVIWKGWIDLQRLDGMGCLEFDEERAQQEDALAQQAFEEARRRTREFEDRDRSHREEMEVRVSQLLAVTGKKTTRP
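Inhibition was taken as any reduction in AlphaScreen signal from the CBF-beta–RUNX1 pair (His and biotin tags, 30 nM each), measured after compound (15 min) and bead (90 min) incubations at room temperature.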
PLK1 PBD inh: blocks phosphopeptide binding to human PLK1 polo-box domain; P53350; Plk1 PBD binding of FITC phosphopeptide, fluorescence polarization; Potency, µM, most hits filed as inhibitors; actives 2.8% (n = 360,000); AID 720504; note: series mostly up to about 57 µM; nearly all actives have a fitted effect of over 65% in size
KCNH2 WT inh: inhibitors of human wildtype KCNH2 potassium channel; actives 0.37% (n = 340,000); U2OS, BacMam KCNH2, thallium flux FluxOr; active compounds read low; Q12809; activity change, % at 1.84 µM;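 active = maximum activity change below -70%; inconclusive = maximum activity change between -70% and -50%; inactive = maximum activity change above -50%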
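U2OS cells were transduced with wild-type KCNH2 virus (2.03 x 10^8 / mL) for 4 h at room temperature, then cultured overnight at 37 C. Thallium flux was read with FluxOr dye. Rate constants were normalized to DMSO controls.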
VDR inh: inhibitors of human vitamin D receptor | VDR-SRC2-3 peptide fluorescence polarization, 2 h | actives 0.93% (n = 400,000) | AID 504847 | Potency, µM, actives largely listed as inhibitors
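Measured by FP: displacement of SRC2-3 coactivator peptide from VDR by library compounds, following a two-hour ambient incubation.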
A number is an active result; . = inactive; ? = inconclusive; / = not tested or not shown; ! = not confirmed by another sample. Sampled rows, rich in hits. Any-hit rate of the full collection: about 3.8%. Unless noted, calls come from the whole dose curve; as a rule, active = well fitted curve in the direction sought with a large enough effect; inconclusive = small, poorly fitted or top-dose-only effect, or another doubt; inactive = no such curve, though single readings can be large; an effect the other way counts as inactive or inconclusive.

SMILES	KCNH2 3.1 inh	MBNL1-CUG inh	CBFb-RUNX1 inh	PLK1 PBD inh	KCNH2 WT inh	VDR inh
O=C(Cc1ccc2c(c1)CCCC2)Nc1ccc2ccccc2c1	.	.	.	?	.	.
CCOC(=O)C1=C(C)C(c2ccc(OC)cc2)NC(=O)N1 (stereo unspecified)	.	.	.	.	.	.
O=C(C=Cc1ccccc1)NCCNC(=O)C=Cc1ccccc1	/	/	/	.	.	.
O=C(Nc1nccs1)c1ccc(Br)o1	.	.	.	.	.	.
COc1cc(NC(=O)CSc2ncnc3sc4c(c23)CCCC4)c(C(=O)O)cc1OC	.	.	/	26.7µM	.	.
COc1ccc(CN=Cc2c(O)[nH]c3ccccc23)cc1	.	?	.	21µM	.	.
CC/C=C\C/C=C\C/C=C\CCCCCCCC(=O)O	.	/	?	?	.	22µM!
COc1cccc(C(=O)Nc2ccc(NC(=O)c3ccco3)c(Cl)c2)c1	.	.	.	.	.	.
COc1ccc(Cl)cc1C1CC(=O)Nc2cc3c(cc21)OCCO3 (stereo unspecified)	/	/	/	/	/	.
Cc1ccc2c(c1)N(CCCC(=O)Nc1cccc(C(F)(F)F)c1)C(=O)CO2	.	.	/	27µM	.	?
CC(C)(C)NC(=O)NC(=O)COc1ccc(Br)cc1Br	.	/	.	.	.	.
COc1ccc(S(=O)(=O)Nc2cccc3ccccc23)cc1	/	/	/	/	/	.
Cc1nc2cc(C(=O)NCCC3=CCCCC3)ccc2n1-c1ccc(Br)cc1	/	/	/	/	/	.
COc1ccc(/C=C/C(=O)c2ccc3c(c2)OCCO3)cc1[N+](=O)[O-]	?	.	.	.	.	.
CC(=O)Nc1ccc(SC[C@H](CC(C)C)N2CCN(CC(C)C)CCC2=O)cc1	.	.	.	26.7µM	.	.
COc1ccc(N2CCN(CC(O)COCCOc3ccc(Br)cc3)CC2)cc1 (stereo unspecified)	/	.	.	.	.	.
CN(C)S(=O)(=O)c1ccc2c(c1)N(CC(=O)N1CCN(c3cccc(Cl)c3)CC1)CCS2	/	/	/	/	/	.
CCOc1ccc(N2C(=O)CC(NCc3ccc(S(N)(=O)=O)cc3)C2=O)cc1 (stereo unspecified)	.	.	.	11µM	.	?
O=S(=O)(Nc1cc(S(=O)(=O)N2CCOCC2)ccc1O)c1ccc2c(c1)OCCCO2	.	/	/	4.7µM	.	25µM
COc1ccc(C(=O)NNC(=O)C2=NN(c3ccccc3)C(=O)CC2)cc1	.	.	/	.	.	.
O=C(/C=C/c1ccc2c(c1)OCCO2)c1ccccc1	.	.	.	.	.	50.1µM
Cc1ccc(NC(=O)c2cc(S(=O)(=O)N3CCOCC3)ccc2F)c(C)c1	.	.	.	.	.	.
O=C(O)Cc1ccc(C(=O)CSc2ccccc2)s1	.	/	?	12µM	.	?
